For 4 molecules, growth results are on record in PubChem BioAssay (NCI).

Assay in all cases: NCI-60 one-dose screen, 48 h (100 = growth as untreated, 0 = no growth, -100 = all killed)
What all share (details): 10 µM unless noted

For assay [1], the system named is SR leukemia.
Assay [2] relates to RPMI-8226 leukemia.
Assay [3] relates to OVCAR-8 ovarian.
Assay [4] has as its system OVCAR-5 ovarian.
The subject of assay [5] is OVCAR-4 ovarian.
Assay [6] deals with SK-OV-3 ovarian.
The subject of assay [7] is IGROV1 ovarian.
Assay [8] relates to OVCAR-3 ovarian.
Assay [9] has as its system HS 578T breast.
In assay [10] the test system is NCI/ADR-RES ovarian.
The test system of assay [11] is T-47D breast.
The subject of assay [12] is BT-549 breast.
The subject of assay [13] is MDA-MB-435 melanoma.
Assay [14] has as its system SW-620 colon.
In assay [15] the test system is MCF7 breast.
The test system of assay [16] is HCT-116 colon.
The test system of assay [17] is HCC-2998 colon.
For assay [18], the system named is KM12 colon.

Molecules are shown by their SMILES. Compounds without any hit were thinned out: in the full panel of roughly 83,000, 20% have a hit.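 Results are percent growth after 48 hours of single-concentration exposure. 100 means growth as in untreated cells, lower positive values show inhibition; negative values down to -100 show cell death.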 A number with no mark means an inactive call. Activity calls are given as the source filed them. How the source made its calls: active means growth percent below 10; inactive means the rest.

With `CCCCCCCCn1ccc2cc(NC(=O)Cn3cc(CN4CCOCC4)nn3)ccc21`, the growth in [1] is 87.6%; in [2] it was 94.8%; in assay [3], 102%; in assay [4], 91.1%; in assay [5], 99.5%; in assay [6], 111%. The growth in assay [7] was 96.4%; in [8] it was 98.2%; in assay [9], 90%; in assay [10] it was 115%; in assay [11] it was 93.4%; in assay [12] it was 78.2%. In addition, the growth in assay [13] is 99.7%; in assay [14], 97.4%; in [15], 89.5%; in assay [16], 92.5%; in assay [17], 113%; in assay [18], 93.3%.

Regarding `C=CC(C)(O)CC/C=C(\CO)C(=O)OC1C(C)OC(O[C@](C)(C=C)CC/C=C(\CO)C(=O)O[C@H]2C[C@@]3(C(=O)OC4OC(CO)C(O)C(O)C4OC4OC(C)C(OC5OC(CO)C(O)C5O)C(OC5OC(CO)C(O)C(O)C5O)C4O)C(CC2(C)C)C2=CCC4[C@@]5(C)CC[C@H](OC6OC(COC7OC(C)C(O)C(O)C7OC7OCC(O)C(O)C7O)C(O)C(O)C6NC(C)=O)C(C)(C)C5CC[C@@]4(C)[C@]2(C)C[C@H]3O)C(O)C1O` (stereo not given in full), the growth in assay [1] is -26.7% (active); in [2] it was 41.4%; in [3], 10.3%; in assay [4], 11.8%; in assay [5], -29.2% (active); in assay [6], -79.8% (active). The growth is -49.2% (active) in [7]; -94% (active) in [8]; -31.4% (active) in assay [9]; 17.5% in assay [10]; -54% (active) in assay [11]; 104% in assay [12]. Besides, the growth in assay [13] is -80.5% (active); in assay [14], -43.2% (active); in [15], -50% (active); in assay [16], 6.13% (active); in [17] it was -90.5% (active); in assay [18], -86.7% (active).

For the molecule `CCOC(=O)c1c(NC(=O)CSc2n[nH]c3nc4ccccc4n23)sc(CC)c1C`, the growth was -28.6% (active) in assay [1]; 107% in assay [2]; 99.2% in [3]; 82% in assay [4]; 98.1% in assay [5]; 97.4% in assay [6]. The growth was 20.4% in assay [7]; 106% in assay [8]; 102% in [9]; 95.2% in assay [10]; 97.1% in assay [11]; 137% in [12]. Also, the growth in assay [14] is 104%; in assay [15] it was 91.9%; in assay [16], 93.9%; in assay [17] it was 105%; in assay [18], 98.3%.

Take `CCN(CC)c1ccc(/C=N\NC(=O)c2cccc(Nc3ccnc(C(F)(F)F)c3)c2)c(O)c1`: the growth was 131% in [1]; 6.52% (active) in assay [2]; 37.3% in assay [3]; 48.6% in [4]; 18.8% in [5]; 19.5% in assay [6]. Further, the growth in assay [7] is 79.9%; in [8], 30.9%; in assay [9], 57.8%; in [10] it was 29.4%; in [11] it was 15.1%; in [12], 28.8%. In addition, the growth in [13] was 15.4%; in assay [15], 16.1%; in assay [16] it was 26.5%; in [17], 60.1%; in [18] it was 23%.
